# Data taken from publication doi:10.1101/2024.03.05.583629.
# Experiments:
# [1] = target: pT7_6His-AlfaTag-HOXD13 (human, UniProt P35453 263-343); assay: PADIT-seq; details: dsDNA, one strand shown
# [2] = target: pT7_6His-AlfaTag-ZIF268 (human, UniProt P18146 335-423); assay: PADIT-seq; details: dsDNA, one strand shown
# Chain of pT7_6His-AlfaTag-HOXD13 (P35453 263-343): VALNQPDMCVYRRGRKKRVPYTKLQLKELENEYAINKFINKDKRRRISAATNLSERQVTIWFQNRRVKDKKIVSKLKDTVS
Sequence,binding signal [1] [log2FC],binding signal [2] [log2FC]
CTCGAGGATATCAAGATCTGGCCTCGGCTTTTTACCTGGAACCTCTAGCTAGCCGACTCACTATAGGGATAATCGCCCTGAGCAAAGACC,-0.185 ± 0.138,0.019 ± 0.125
CTCGAGGATATCAAGATCTGGCCTCGGCTCGTGGGCGGGAACCTCTAGCTAGCCGACTCACTATAGGGATAATCGCCCTGAGCAAAGACC,-0.771 ± 0.106,2.74 ± 0.0778
CTCGAGGATATCAAGATCTGGCCTCGGCGCGCAGGCGGGAACCTCTAGCTAGCCGACTCACTATAGGGATAATCGCCCTGAGCAAAGACC,-1.07 ± 0.126,0.339 ± 0.0965
CTCGAGGATATCAAGATCTGGCCTCGGCACCGTAAAAGGAACCTCTAGCTAGCCGACTCACTATAGGGATAATCGCCCTGAGCAAAGACC,1.91 ± 0.0753,0.0818 ± 0.0804
CTCGAGGATATCAAGATCTGGCCTCGGCACAGTAAAAGGAACCTCTAGCTAGCCGACTCACTATAGGGATAATCGCCCTGAGCAAAGACC,1.94 ± 0.076,0.04 ± 0.0816
CTCGAGGATATCAAGATCTGGCCTCGGCATCTTAAAAGGAACCTCTAGCTAGCCGACTCACTATAGGGATAATCGCCCTGAGCAAAGACC,1.62 ± 0.0869,0.00209 ± 0.0901
CTCGAGGATATCAAGATCTGGCCTCGGCAGTTTAAAAGGAACCTCTAGCTAGCCGACTCACTATAGGGATAATCGCCCTGAGCAAAGACC,2.23 ± 0.0764,0.0518 ± 0.0805
CTCGAGGATATCAAGATCTGGCCTCGGCGTTTTAGCAGGAACCTCTAGCTAGCCGACTCACTATAGGGATAATCGCCCTGAGCAAAGACC,0.799 ± 0.115,0.0694 ± 0.112
CTCGAGGATATCAAGATCTGGCCTCGGCGCGGGGGCGGGAACCTCTAGCTAGCCGACTCACTATAGGGATAATCGCCCTGAGCAAAGACC,-0.903 ± 0.133,3.63 ± 0.0947
CTCGAGGATATCAAGATCTGGCCTCGGCGCGATTGCGGGAACCTCTAGCTAGCCGACTCACTATAGGGATAATCGCCCTGAGCAAAGACC,-0.695 ± 0.114,0.187 ± 0.0941
CTCGAGGATATCAAGATCTGGCCTCGGCGAGTGGGCGGGAACCTCTAGCTAGCCGACTCACTATAGGGATAATCGCCCTGAGCAAAGACC,-0.602 ± 0.0984,2.79 ± 0.0771
CTCGAGGATATCAAGATCTGGCCTCGGCGACCCACGCGGAACCTCTAGCTAGCCGACTCACTATAGGGATAATCGCCCTGAGCAAAGACC,-1.05 ± 0.109,0.214 ± 0.0833
CTCGAGGATATCAAGATCTGGCCTCGGCCTTTTATCGGGAACCTCTAGCTAGCCGACTCACTATAGGGATAATCGCCCTGAGCAAAGACC,1.63 ± 0.0763,0.0806 ± 0.0794
CTCGAGGATATCAAGATCTGGCCTCGGCTCGGTAAAAGGAACCTCTAGCTAGCCGACTCACTATAGGGATAATCGCCCTGAGCAAAGACC,0.426 ± 0.0878,0.074 ± 0.0831
CTCGAGGATATCAAGATCTGGCCTCGGCCGCCCAGGCGGAACCTCTAGCTAGCCGACTCACTATAGGGATAATCGCCCTGAGCAAAGACC,-0.81 ± 0.134,–
CTCGAGGATATCAAGATCTGGCCTCGGCCATTGGGCGGGAACCTCTAGCTAGCCGACTCACTATAGGGATAATCGCCCTGAGCAAAGACC,-0.505 ± 0.104,0.139 ± 0.0899
CTCGAGGATATCAAGATCTGGCCTCGGCCCTTTAAAAGGAACCTCTAGCTAGCCGACTCACTATAGGGATAATCGCCCTGAGCAAAGACC,2.14 ± 0.0827,0.0924 ± 0.0888
CTCGAGGATATCAAGATCTGGCCTCGGCCAAGTAAAAGGAACCTCTAGCTAGCCGACTCACTATAGGGATAATCGCCCTGAGCAAAGACC,0.682 ± 0.11,0.0157 ± 0.107
CTCGAGGATATCAAGATCTGGCCTCGGCGCGTGGAATGGAACCTCTAGCTAGCCGACTCACTATAGGGATAATCGCCCTGAGCAAAGACC,-0.959 ± 0.133,0.0778 ± 0.106
CTCGAGGATATCAAGATCTGGCCTCGGCGCATGGGCGGGAACCTCTAGCTAGCCGACTCACTATAGGGATAATCGCCCTGAGCAAAGACC,-0.757 ± 0.112,0.51 ± 0.0916
CTCGAGGATATCAAGATCTGGCCTCGGCGTTTTACGGGGAACCTCTAGCTAGCCGACTCACTATAGGGATAATCGCCCTGAGCAAAGACC,3.16 ± 0.0771,0.0617 ± 0.0868
CTCGAGGATATCAAGATCTGGCCTCGGCGCGTGGATAGGAACCTCTAGCTAGCCGACTCACTATAGGGATAATCGCCCTGAGCAAAGACC,-0.997 ± 0.122,0.0372 ± 0.0987
CTCGAGGATATCAAGATCTGGCCTCGGCGCAGTAAAAGGAACCTCTAGCTAGCCGACTCACTATAGGGATAATCGCCCTGAGCAAAGACC,2.28 ± 0.0773,0.0357 ± 0.0818
CTCGAGGATATCAAGATCTGGCCTCGGCGCGTGGTACGGAACCTCTAGCTAGCCGACTCACTATAGGGATAATCGCCCTGAGCAAAGACC,-0.921 ± 0.116,0.427 ± 0.0903
CTCGAGGATATCAAGATCTGGCCTCGGCATTTTAGGGGGAACCTCTAGCTAGCCGACTCACTATAGGGATAATCGCCCTGAGCAAAGACC,1.57 ± 0.105,0.0683 ± 0.108
CTCGAGGATATCAAGATCTGGCCTCGGCTACATAAAAGGAACCTCTAGCTAGCCGACTCACTATAGGGATAATCGCCCTGAGCAAAGACC,2.05 ± 0.0966,0.0761 ± 0.103

Sequence,binding signal [1] [log2FC],binding signal [2] [log2FC]
CTCGAGGATATCAAGATCTGGCCTCGGCTAATGGGCGGGAACCTCTAGCTAGCCGACTCACTATAGGGATAATCGCCCTGAGCAAAGACC,0.254 ± 0.0964,0.0526 ± 0.0899
CTCGAGGATATCAAGATCTGGCCTCGGCGCTTGGGCGGGAACCTCTAGCTAGCCGACTCACTATAGGGATAATCGCCCTGAGCAAAGACC,-0.995 ± 0.12,0.158 ± 0.0966
CTCGAGGATATCAAGATCTGGCCTCGGCAGGTTAAAAGGAACCTCTAGCTAGCCGACTCACTATAGGGATAATCGCCCTGAGCAAAGACC,0.752 ± 0.0728,0.0674 ± 0.0711
CTCGAGGATATCAAGATCTGGCCTCGGCATCCTAAAAGGAACCTCTAGCTAGCCGACTCACTATAGGGATAATCGCCCTGAGCAAAGACC,0.337 ± 0.103,0.0323 ± 0.0965
CTCGAGGATATCAAGATCTGGCCTCGGCCTTTTAGGAGGAACCTCTAGCTAGCCGACTCACTATAGGGATAATCGCCCTGAGCAAAGACC,1.3 ± 0.0799,0.0187 ± 0.0815
CTCGAGGATATCAAGATCTGGCCTCGGCGCGGGCGCGGGAACCTCTAGCTAGCCGACTCACTATAGGGATAATCGCCCTGAGCAAAGACC,-1.05 ± 0.132,0.156 ± 0.102
CTCGAGGATATCAAGATCTGGCCTCGGCGTTTTATGCGGAACCTCTAGCTAGCCGACTCACTATAGGGATAATCGCCCTGAGCAAAGACC,2.07 ± 0.0741,0.0171 ± 0.08
CTCGAGGATATCAAGATCTGGCCTCGGCGTTTTAGGCGGAACCTCTAGCTAGCCGACTCACTATAGGGATAATCGCCCTGAGCAAAGACC,-0.768 ± 0.146,0.0528 ± 0.123
CTCGAGGATATCAAGATCTGGCCTCGGCCGCGCCCGCGGAACCTCTAGCTAGCCGACTCACTATAGGGATAATCGCCCTGAGCAAAGACC,-1.09 ± 0.134,0.0207 ± 0.105
CTCGAGGATATCAAGATCTGGCCTCGGCCGCCCATCCGGAACCTCTAGCTAGCCGACTCACTATAGGGATAATCGCCCTGAGCAAAGACC,-1.06 ± 0.122,0.00306 ± 0.0965
CTCGAGGATATCAAGATCTGGCCTCGGCATTTTAATCGGAACCTCTAGCTAGCCGACTCACTATAGGGATAATCGCCCTGAGCAAAGACC,1.1 ± 0.0894,0.0175 ± 0.09
CTCGAGGATATCAAGATCTGGCCTCGGCTAGTGGGCGGGAACCTCTAGCTAGCCGACTCACTATAGGGATAATCGCCCTGAGCAAAGACC,-0.725 ± 0.112,1.78 ± 0.084
CTCGAGGATATCAAGATCTGGCCTCGGCAGTGTAAAAGGAACCTCTAGCTAGCCGACTCACTATAGGGATAATCGCCCTGAGCAAAGACC,0.712 ± 0.08,0.045 ± 0.0778
CTCGAGGATATCAAGATCTGGCCTCGGCTCCCCACGCGGAACCTCTAGCTAGCCGACTCACTATAGGGATAATCGCCCTGAGCAAAGACC,-0.217 ± 0.124,0.208 ± 0.106
CTCGAGGATATCAAGATCTGGCCTCGGCGCCCCACGCGGAACCTCTAGCTAGCCGACTCACTATAGGGATAATCGCCCTGAGCAAAGACC,-0.996 ± 0.127,0.0171 ± 0.103
CTCGAGGATATCAAGATCTGGCCTCGGCCGCCACCGCGGAACCTCTAGCTAGCCGACTCACTATAGGGATAATCGCCCTGAGCAAAGACC,-0.959 ± 0.127,0.142 ± 0.0977
CTCGAGGATATCAAGATCTGGCCTCGGCCAGATAAAAGGAACCTCTAGCTAGCCGACTCACTATAGGGATAATCGCCCTGAGCAAAGACC,0.383 ± 0.117,0.0449 ± 0.11
CTCGAGGATATCAAGATCTGGCCTCGGCATATGGGCGGGAACCTCTAGCTAGCCGACTCACTATAGGGATAATCGCCCTGAGCAAAGACC,-0.745 ± 0.103,0.0376 ± 0.0849
CTCGAGGATATCAAGATCTGGCCTCGGCATTTTACTCGGAACCTCTAGCTAGCCGACTCACTATAGGGATAATCGCCCTGAGCAAAGACC,0.755 ± 0.0905,0.0783 ± 0.0882
CTCGAGGATATCAAGATCTGGCCTCGGCACCATAAAAGGAACCTCTAGCTAGCCGACTCACTATAGGGATAATCGCCCTGAGCAAAGACC,2.69 ± 0.0753,0.0345 ± 0.0841
CTCGAGGATATCAAGATCTGGCCTCGGCGCGTGGGGTGGAACCTCTAGCTAGCCGACTCACTATAGGGATAATCGCCCTGAGCAAAGACC,-1.1 ± 0.157,1.28 ± 0.111
CTCGAGGATATCAAGATCTGGCCTCGGCGCGGATGCGGGAACCTCTAGCTAGCCGACTCACTATAGGGATAATCGCCCTGAGCAAAGACC,0.465 ± 0.106,0.109 ± 0.102
CTCGAGGATATCAAGATCTGGCCTCGGCATTTTACAGGGAACCTCTAGCTAGCCGACTCACTATAGGGATAATCGCCCTGAGCAAAGACC,3.08 ± 0.0772,0.116 ± 0.0849
CTCGAGGATATCAAGATCTGGCCTCGGCGTTTTAACAGGAACCTCTAGCTAGCCGACTCACTATAGGGATAATCGCCCTGAGCAAAGACC,1.92 ± 0.0739,0.0535 ± 0.0797
CTCGAGGATATCAAGATCTGGCCTCGGCCGCCCACTAGGAACCTCTAGCTAGCCGACTCACTATAGGGATAATCGCCCTGAGCAAAGACC,-0.944 ± 0.114,0.246 ± 0.0891
CTCGAGGATATCAAGATCTGGCCTCGGCGTTTTAGTGGGAACCTCTAGCTAGCCGACTCACTATAGGGATAATCGCCCTGAGCAAAGACC,1.76 ± 0.0845,0.0814 ± 0.0894
